Results on 16 compounds are retold here after PubChem BioAssay.

Unmarked numbers belong to inactive results. No rule for the calls is given here.

Broadly, the inhibition is the drop in the measured response relative to a control, in per cent.

In the test the target is L-lactate dehydrogenase (Plasmodium falciparum (isolate CDC / Honduras)) (UniProt Q27743). Put plainly: PfLDH activity inhibition – cell lysate, 3D7 strain, counter-screen for P. falciparum growth inhibition project (AID 2304).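 Also: 0% = vehicle and 100% = reference inhibitor.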 As to conditions: P. falciparum 3D7 crude extract, LDH APAD/NBT absorbance; at 2 µM; stronger effect = higher value. (In general: Counterscreens check selectivity or assay interference.)
Chain of L-lactate dehydrogenase (Plasmodium falciparum (isolate CDC / Honduras)) (Q27743 whole entry, looked up): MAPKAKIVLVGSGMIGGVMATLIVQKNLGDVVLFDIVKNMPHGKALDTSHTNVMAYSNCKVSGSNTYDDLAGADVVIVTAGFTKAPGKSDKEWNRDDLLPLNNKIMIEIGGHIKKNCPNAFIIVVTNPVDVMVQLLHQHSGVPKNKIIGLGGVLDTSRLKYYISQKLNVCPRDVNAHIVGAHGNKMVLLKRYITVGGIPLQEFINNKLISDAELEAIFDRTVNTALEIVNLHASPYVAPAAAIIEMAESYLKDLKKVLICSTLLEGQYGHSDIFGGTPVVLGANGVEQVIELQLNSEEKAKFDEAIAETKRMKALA
As for `O=C(Nc1ccc(-c2ccccc2)s1)N[C@H]1CCN(Cc2ccc(OCCCN3CCCCC3)cc2)C1`, the inhibition is -6%.

`COc1cc(Nc2nc(N)c3cc(OC)c(OC)cc3n2)cc(OC)c1`: the inhibition was 4%.

Regarding `O=c1cc(NCCCNCc2ccc(C(F)(F)F)s2)[nH]c2ccccc12`, the inhibition is 2%.

On to `Cc1cc(NC(=O)c2sc3ccccc3c2O)no1`, for which the inhibition was 1%.

As for `Nc1nccc2ccc(-c3ccsc3)cc12`, the inhibition is 4%.

Consider `COc1cc2nc(NCCC(C)C)n3nc(-c4ccccc4)nc3c2cc1OC`, for which the inhibition is 4%.

`COc1ccc2nccc([C@@H](O)CN3CCC(NCc4cc5c(F)ccc(F)c5[nH]4)CC3)c2c1`: the inhibition was 0%.

Turning to `CCCN(CC)CCOC(=O)c1ccccc1`, the inhibition is -4%.

With `C[C@H](Nc1nc(C(Oc2ccccc2)c2ccccc2)nc2[nH]ncc12)c1ccccc1` (stereo partly specified), the inhibition was -5%.

On to `Cc1ccc(O)cc1C[C@@H]1C(=O)CC[C@@]2(C)[C@H]1CC[C@]2(C)O`, for which the inhibition was 1%.

`Cc1ccc2c(NN=Cc3ccc(Cl)cc3)cc(C)nc2c1`: the inhibition was -2%.

In the case of `COC(=O)c1cccc(CNCc2cccc(-c3ccc(-c4nc5ccccc5[nH]4)cc3)c2)c1`, the inhibition was 4%.

`COc1cc2nc(Nc3ccc(C)cc3)nc(Nc3ccc(C)cc3)c2cc1OC`: the inhibition is -1%.

As for `Cc1cc(NCc2ccccc2)nc2cc(O)ccc12`, the inhibition is 6%.

On to `Cn1cccc1C(=O)C(=O)Nc1cccc(-c2ccc(-c3nc4ccc(C(F)(F)F)cc4[nH]3)cc2)c1`, for which the inhibition was -7%.

For the compound `O=C(N[C@@H](Cc1ccccc1)[C@H](O)CNC1CCCCC1)c1cc(C2CCCC2)cc(N2CCCC2=O)c1`, the inhibition was 0%.
